# Assay results published in PMC7862700, “An all-to-all approach to the identification of sequence-specific readers for epigenetic DNA modifications on cytosine”.
# What was measured:
# Assay in all cases: DAPPL (digital affinity profiling via proximity ligation, sequencing); 10 mM Tris-HCl pH 7.5, 50 mM NaCl, 1 mM DTT, 4% glycerol, room temperature, 30 min; GST-TFs on glutathione beads, 16-mer random dsDNA library, 0.1% formaldehyde crosslink after washing; high values mean tight binding
# FLI1 = molecular target: T1, FLI1 (Homo sapiens, UniProt Q01543 1-452); conditions: protein: recombinant; tags: N-terminal GST; dsDNA, one strand shown
# T1 sequence: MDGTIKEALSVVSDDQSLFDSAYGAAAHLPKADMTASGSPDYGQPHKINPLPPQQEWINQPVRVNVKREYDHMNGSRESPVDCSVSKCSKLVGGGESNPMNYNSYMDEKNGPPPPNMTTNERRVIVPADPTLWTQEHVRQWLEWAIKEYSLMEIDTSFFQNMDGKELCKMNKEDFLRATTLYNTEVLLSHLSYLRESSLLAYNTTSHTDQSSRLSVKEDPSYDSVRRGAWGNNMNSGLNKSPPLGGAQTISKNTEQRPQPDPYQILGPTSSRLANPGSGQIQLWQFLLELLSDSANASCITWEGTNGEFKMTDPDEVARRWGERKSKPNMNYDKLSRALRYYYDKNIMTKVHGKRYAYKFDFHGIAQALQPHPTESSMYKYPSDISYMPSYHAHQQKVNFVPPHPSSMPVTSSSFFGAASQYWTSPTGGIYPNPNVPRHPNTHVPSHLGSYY
# Summary of the method: (§1)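 GST fusions of human transcription factors were expressed in yeast and captured with glutathione beads. Once given DNA barcodes and pooled alongside a tag-only sample, they were incubated for 30 min at room temperature with 200 nmole of a random double-stranded 16-mer DNA library in Tris/NaCl/DTT/glycerol buffer, then washed, crosslinked (0.1% formaldehyde), proximity-ligated, PCR-amplified and sequenced on an Illumina NextSeq500. The binding signal of each hexamer is its read frequency for a factor divided by its frequency for the tag-only sample.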
# ELK1 = molecular target: T2, ELK1 (Homo sapiens, UniProt P19419 1-428); conditions: protein: recombinant; tags: N-terminal GST; dsDNA, one strand shown
# T2 sequence: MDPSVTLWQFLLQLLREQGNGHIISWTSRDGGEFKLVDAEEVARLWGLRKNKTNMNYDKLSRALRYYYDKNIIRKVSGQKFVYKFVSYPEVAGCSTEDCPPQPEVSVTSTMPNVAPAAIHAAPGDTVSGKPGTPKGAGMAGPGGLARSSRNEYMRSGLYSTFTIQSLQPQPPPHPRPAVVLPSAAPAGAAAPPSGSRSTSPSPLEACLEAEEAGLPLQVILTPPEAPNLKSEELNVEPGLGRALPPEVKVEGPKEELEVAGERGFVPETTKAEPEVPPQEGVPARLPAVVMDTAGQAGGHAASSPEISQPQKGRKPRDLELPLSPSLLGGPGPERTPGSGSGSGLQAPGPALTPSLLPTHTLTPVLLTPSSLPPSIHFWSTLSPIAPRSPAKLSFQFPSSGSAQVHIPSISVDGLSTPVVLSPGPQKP
# Summary of the method: as §1
# GABPA = molecular target: T3, GABPA (Homo sapiens, UniProt Q06546 1-454); conditions: protein: recombinant; tags: N-terminal GST; dsDNA, one strand shown
# T3 sequence: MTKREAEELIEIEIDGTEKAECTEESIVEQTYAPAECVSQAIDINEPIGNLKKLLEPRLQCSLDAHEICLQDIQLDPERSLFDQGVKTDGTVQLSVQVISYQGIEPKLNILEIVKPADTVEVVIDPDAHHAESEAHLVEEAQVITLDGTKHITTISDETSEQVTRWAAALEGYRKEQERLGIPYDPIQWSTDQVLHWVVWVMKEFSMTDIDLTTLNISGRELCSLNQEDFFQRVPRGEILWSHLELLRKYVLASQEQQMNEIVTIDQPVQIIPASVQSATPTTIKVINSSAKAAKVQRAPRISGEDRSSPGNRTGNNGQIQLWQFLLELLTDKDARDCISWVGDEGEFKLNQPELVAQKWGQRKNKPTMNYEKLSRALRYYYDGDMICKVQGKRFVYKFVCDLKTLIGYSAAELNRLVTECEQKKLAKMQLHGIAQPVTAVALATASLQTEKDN
# Summary of the method: as §1
# ERG = molecular target: T4, ERG (Homo sapiens, UniProt P11308 1-479); conditions: protein: recombinant; tags: N-terminal GST; dsDNA, one strand shown
# T4 sequence: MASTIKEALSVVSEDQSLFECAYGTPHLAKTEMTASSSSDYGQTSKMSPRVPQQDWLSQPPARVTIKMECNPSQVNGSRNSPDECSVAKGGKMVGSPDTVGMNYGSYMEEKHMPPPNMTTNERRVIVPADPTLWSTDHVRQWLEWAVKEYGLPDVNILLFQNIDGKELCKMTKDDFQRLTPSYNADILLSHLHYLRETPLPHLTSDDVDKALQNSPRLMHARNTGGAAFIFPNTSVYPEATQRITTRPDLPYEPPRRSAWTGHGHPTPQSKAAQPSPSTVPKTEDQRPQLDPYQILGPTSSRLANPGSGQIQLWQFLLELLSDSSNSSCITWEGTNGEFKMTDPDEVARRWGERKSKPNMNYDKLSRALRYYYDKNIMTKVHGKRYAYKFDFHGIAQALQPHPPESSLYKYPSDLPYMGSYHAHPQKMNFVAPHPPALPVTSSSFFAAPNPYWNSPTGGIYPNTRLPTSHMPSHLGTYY
# Summary of the method: as §1
# ELF1 = ELF1 (Homo sapiens, UniProt P32519 1-619); conditions: protein: recombinant; tags: N-terminal GST; dsDNA, one strand shown
# ELF1, sequence (P32519 whole entry): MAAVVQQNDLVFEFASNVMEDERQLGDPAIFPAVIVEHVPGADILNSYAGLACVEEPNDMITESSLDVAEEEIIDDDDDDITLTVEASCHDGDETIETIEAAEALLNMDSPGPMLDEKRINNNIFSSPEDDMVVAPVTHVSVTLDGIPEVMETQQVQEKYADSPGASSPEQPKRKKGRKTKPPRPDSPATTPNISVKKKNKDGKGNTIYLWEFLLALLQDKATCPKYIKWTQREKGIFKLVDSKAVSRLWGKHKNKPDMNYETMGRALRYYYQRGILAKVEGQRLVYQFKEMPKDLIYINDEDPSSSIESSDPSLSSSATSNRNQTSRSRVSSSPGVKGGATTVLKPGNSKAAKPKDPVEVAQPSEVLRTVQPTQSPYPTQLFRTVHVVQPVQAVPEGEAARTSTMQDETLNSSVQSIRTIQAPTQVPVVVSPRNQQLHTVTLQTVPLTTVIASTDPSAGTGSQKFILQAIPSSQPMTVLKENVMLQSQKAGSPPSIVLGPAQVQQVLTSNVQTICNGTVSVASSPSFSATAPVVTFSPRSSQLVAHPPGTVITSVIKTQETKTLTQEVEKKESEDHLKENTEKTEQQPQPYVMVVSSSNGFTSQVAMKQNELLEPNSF
# Summary of the method: as §1
# EHF = molecular target: T5, EHF (Homo sapiens, UniProt Q9NZC4 1-300); conditions: protein: recombinant; tags: N-terminal GST; dsDNA, one strand shown
# T5 sequence: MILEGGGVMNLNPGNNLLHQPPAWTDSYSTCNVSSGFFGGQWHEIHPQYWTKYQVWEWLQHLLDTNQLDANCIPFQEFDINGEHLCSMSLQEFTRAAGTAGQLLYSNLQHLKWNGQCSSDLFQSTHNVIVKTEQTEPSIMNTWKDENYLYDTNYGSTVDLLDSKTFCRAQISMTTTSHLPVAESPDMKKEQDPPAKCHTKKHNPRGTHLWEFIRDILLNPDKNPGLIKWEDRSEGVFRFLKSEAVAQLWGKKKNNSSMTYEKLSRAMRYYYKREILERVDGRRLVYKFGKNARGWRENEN
# Summary of the method: as §1
# SPI1 = SPI1 (Homo sapiens, UniProt P17947 1-270); conditions: protein: recombinant; tags: N-terminal GST; dsDNA, one strand shown
# Summary of the method: as §1
# SPIB = SPIB (Homo sapiens, UniProt Q01892 1-262); conditions: protein: recombinant; tags: N-terminal GST; dsDNA, one strand shown
# SPIB, sequence (Q01892 whole entry): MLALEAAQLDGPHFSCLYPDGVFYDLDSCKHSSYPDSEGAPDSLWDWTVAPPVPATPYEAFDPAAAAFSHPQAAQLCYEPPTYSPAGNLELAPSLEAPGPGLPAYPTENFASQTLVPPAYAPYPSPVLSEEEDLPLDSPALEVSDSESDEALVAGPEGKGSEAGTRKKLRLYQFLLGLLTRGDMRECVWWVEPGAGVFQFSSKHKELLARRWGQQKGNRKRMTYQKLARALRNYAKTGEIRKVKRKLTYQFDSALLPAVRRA
# Summary of the method: as §1
# ELK3 = molecular target: T6, ELK3 (Homo sapiens, UniProt P41970 1-407); conditions: protein: recombinant; tags: N-terminal GST; dsDNA, one strand shown
# T6 sequence: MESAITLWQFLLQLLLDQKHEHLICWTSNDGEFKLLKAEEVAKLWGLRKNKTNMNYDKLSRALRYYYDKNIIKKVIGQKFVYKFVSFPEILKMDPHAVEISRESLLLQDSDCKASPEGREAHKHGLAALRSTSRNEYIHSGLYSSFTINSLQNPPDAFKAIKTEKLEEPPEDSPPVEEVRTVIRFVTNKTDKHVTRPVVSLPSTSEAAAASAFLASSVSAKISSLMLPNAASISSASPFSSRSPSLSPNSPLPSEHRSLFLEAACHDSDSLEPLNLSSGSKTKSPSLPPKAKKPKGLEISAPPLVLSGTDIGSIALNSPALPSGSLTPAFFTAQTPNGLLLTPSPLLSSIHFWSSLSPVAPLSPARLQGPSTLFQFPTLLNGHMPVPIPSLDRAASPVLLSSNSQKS
# Summary of the method: as §1
# FEV = molecular target: T7, FEV (Homo sapiens, UniProt Q99581 1-238); conditions: protein: recombinant; tags: N-terminal GST; dsDNA, one strand shown
# T7 sequence: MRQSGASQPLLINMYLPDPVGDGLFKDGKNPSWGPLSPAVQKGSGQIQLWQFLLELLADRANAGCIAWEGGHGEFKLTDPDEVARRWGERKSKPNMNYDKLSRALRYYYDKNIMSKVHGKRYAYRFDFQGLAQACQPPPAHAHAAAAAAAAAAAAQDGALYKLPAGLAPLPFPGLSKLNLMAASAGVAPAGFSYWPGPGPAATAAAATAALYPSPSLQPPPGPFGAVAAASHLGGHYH
# Summary of the method: as §1
# ETV5 = ETV5 (Homo sapiens, UniProt P41161 1-510); conditions: protein: recombinant; tags: N-terminal GST; dsDNA, one strand shown
# ETV5, sequence (P41161 whole entry): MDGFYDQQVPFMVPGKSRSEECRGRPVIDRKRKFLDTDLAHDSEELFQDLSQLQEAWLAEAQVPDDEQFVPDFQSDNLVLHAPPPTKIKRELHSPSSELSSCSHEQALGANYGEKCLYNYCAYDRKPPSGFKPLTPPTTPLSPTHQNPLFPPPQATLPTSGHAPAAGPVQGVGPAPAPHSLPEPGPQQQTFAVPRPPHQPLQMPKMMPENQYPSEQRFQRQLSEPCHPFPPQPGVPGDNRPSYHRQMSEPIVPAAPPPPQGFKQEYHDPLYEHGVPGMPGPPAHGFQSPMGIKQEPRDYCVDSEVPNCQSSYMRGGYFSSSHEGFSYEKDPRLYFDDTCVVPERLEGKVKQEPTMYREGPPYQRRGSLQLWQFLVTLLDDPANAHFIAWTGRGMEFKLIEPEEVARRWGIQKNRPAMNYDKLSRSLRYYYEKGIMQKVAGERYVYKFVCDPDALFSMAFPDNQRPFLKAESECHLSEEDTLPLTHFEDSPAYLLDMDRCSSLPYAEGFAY
# Summary of the method: as §1
# HSF1 = HSF1 (Homo sapiens, UniProt Q00613 1-529); conditions: protein: recombinant; tags: N-terminal GST; chain copies: 3; dsDNA, one strand shown
# HSF1, sequence (Q00613 whole entry): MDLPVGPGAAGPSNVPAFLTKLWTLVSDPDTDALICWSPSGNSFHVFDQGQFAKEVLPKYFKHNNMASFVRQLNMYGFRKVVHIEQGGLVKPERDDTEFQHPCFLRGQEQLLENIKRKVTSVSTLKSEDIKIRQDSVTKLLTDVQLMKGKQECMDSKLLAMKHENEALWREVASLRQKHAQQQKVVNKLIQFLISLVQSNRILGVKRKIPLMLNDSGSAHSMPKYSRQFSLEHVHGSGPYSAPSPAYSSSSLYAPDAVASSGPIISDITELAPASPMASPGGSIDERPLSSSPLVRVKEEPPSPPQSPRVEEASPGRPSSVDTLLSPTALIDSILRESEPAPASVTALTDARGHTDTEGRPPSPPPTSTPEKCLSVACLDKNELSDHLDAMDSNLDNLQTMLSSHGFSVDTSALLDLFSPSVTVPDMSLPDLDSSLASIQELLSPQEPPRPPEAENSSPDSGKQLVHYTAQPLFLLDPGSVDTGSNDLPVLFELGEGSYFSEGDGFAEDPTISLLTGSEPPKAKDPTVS
# Summary of the method: as §1
# SPIC = molecular target: T8, SPIC (Homo sapiens, UniProt Q8N5J4 1-248); conditions: protein: recombinant; tags: N-terminal GST; dsDNA, one strand shown
# T8 sequence: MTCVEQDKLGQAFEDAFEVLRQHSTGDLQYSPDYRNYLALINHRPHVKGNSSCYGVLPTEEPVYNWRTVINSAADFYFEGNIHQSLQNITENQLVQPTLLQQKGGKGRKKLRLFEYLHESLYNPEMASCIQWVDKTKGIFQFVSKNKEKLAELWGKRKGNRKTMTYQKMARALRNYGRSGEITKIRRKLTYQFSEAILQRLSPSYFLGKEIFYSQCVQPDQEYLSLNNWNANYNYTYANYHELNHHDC
# Summary of the method: as §1
# ELF4 = ELF4 (Homo sapiens, UniProt Q99607 1-663); conditions: protein: recombinant; tags: N-terminal GST; dsDNA, one strand shown
# ELF4, sequence (Q99607 whole entry): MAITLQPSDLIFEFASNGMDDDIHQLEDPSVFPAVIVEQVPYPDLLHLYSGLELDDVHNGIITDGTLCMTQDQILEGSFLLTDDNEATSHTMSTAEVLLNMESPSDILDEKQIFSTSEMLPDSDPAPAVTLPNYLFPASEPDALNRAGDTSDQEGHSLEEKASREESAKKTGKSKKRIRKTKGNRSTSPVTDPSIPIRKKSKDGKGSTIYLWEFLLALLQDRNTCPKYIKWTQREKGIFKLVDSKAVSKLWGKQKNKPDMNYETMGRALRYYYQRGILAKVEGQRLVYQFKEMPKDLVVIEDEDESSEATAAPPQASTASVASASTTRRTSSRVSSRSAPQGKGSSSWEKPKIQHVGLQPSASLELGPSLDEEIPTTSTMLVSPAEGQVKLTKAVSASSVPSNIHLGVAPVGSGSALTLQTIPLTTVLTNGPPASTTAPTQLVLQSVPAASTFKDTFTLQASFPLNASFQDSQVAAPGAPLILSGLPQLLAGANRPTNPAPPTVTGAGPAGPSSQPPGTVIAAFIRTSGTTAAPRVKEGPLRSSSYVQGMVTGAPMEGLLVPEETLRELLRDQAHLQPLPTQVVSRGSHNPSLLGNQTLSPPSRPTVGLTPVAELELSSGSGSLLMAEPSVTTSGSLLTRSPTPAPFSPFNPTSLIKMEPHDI
# Summary of the method: as §1
# ELK4 = molecular target: T9, ELK4 (Homo sapiens, UniProt P28324-2 1-405); conditions: protein: recombinant; tags: N-terminal GST; dsDNA, one strand shown
# T9 sequence: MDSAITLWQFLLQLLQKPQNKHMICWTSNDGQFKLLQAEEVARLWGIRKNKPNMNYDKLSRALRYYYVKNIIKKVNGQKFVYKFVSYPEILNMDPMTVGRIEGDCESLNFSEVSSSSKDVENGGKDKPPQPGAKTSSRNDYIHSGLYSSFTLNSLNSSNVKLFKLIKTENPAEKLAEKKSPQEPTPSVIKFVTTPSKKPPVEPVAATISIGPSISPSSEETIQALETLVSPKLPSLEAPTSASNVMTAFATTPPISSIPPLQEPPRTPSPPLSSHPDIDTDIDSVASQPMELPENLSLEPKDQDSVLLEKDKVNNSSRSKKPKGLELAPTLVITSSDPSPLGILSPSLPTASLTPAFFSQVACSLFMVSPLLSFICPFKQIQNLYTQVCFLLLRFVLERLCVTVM
# Summary of the method: as §1
# ETV2 = molecular target: T10, ETV2 (Homo sapiens, UniProt O00321 1-342); conditions: protein: recombinant; tags: N-terminal GST; dsDNA, one strand shown
# T10 sequence: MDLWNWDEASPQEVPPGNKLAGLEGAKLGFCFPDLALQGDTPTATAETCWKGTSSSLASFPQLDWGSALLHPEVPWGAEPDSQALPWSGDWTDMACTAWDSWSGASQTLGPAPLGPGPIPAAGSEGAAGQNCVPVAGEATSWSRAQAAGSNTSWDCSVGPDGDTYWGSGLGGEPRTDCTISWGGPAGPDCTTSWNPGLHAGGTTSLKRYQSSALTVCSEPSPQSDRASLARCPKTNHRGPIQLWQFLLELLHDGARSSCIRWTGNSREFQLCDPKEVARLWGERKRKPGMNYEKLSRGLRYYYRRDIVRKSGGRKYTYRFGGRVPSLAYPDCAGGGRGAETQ
# Summary of the method: as §1
# ELF3 = molecular target: T11, ELF3 (Homo sapiens, UniProt P78545 1-371); conditions: protein: recombinant; tags: N-terminal GST; dsDNA, one strand shown
# T11 sequence: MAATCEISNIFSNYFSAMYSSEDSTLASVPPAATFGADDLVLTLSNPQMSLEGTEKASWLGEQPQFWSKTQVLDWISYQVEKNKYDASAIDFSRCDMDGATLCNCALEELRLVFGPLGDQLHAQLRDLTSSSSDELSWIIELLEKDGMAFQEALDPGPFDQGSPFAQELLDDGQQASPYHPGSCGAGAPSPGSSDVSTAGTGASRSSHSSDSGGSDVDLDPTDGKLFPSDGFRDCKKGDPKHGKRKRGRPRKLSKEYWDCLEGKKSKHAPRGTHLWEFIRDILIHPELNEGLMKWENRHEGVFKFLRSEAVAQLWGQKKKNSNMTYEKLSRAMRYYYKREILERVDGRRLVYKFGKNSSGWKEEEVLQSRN
# Summary of the method: as §1
# ETV1 = ETV1 (Homo sapiens, UniProt P50549 1-477); conditions: protein: recombinant; tags: N-terminal GST; dsDNA, one strand shown
# ETV1, sequence (P50549 whole entry): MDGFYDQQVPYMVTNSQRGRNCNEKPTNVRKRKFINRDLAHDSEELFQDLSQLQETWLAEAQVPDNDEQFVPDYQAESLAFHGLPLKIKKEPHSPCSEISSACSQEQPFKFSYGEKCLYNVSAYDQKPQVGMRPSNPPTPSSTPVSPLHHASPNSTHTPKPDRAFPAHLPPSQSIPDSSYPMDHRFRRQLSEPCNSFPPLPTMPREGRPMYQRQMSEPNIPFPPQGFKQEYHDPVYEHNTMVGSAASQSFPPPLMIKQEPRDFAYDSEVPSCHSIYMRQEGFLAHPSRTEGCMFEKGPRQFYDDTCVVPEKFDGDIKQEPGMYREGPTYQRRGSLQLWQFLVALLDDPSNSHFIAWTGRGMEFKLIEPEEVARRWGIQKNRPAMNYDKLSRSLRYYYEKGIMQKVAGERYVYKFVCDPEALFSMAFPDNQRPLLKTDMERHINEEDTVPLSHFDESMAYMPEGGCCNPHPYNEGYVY
# Summary of the method: as §1
sequence,measurement,setting,value
TGCCTG,binding signal,FLI1,"1.17 fold enrichment (6-mer frequency, TF over GST control)"
same,binding signal,ELK1,"1.27 fold enrichment (6-mer frequency, TF over GST control)"
same,binding signal,GABPA,"1.32 fold enrichment (6-mer frequency, TF over GST control)"
same,binding signal,ERG,"1.32 fold enrichment (6-mer frequency, TF over GST control)"
same,binding signal,ELF1,"1.33 fold enrichment (6-mer frequency, TF over GST control)"
same,binding signal,EHF,"1.36 fold enrichment (6-mer frequency, TF over GST control)"
same,binding signal,SPI1,"1.26 fold enrichment (6-mer frequency, TF over GST control)"
same,binding signal,SPIB,"1.29 fold enrichment (6-mer frequency, TF over GST control)"
same,binding signal,ELK3,"1.59 fold enrichment (6-mer frequency, TF over GST control)"
same,binding signal,FEV,"1.16 fold enrichment (6-mer frequency, TF over GST control)"
same,binding signal,ETV5,"1.37 fold enrichment (6-mer frequency, TF over GST control)"
same,binding signal,HSF1,"1.05 fold enrichment (6-mer frequency, TF over GST control)"
same,binding signal,SPIC,"1.32 fold enrichment (6-mer frequency, TF over GST control)"
same,binding signal,ELF4,"1.22 fold enrichment (6-mer frequency, TF over GST control)"
same,binding signal,ELK4,"1.25 fold enrichment (6-mer frequency, TF over GST control)"
same,binding signal,ETV2,"1.2 fold enrichment (6-mer frequency, TF over GST control)"
same,binding signal,ELF3,"1.05 fold enrichment (6-mer frequency, TF over GST control)"
same,binding signal,ETV1,"1.49 fold enrichment (6-mer frequency, TF over GST control)"
